The record followed here is PubChem BioAssay (EPA / NIEHS).

Inconclusive results are not listed. The source made the active and inactive calls. Rule for the calls, unless noted: active = hit-call score of the fitted dose curve at least 0.9, where 1 is the maximum; inconclusive = response in the unintended direction; inactive = score below 0.9.

The nature of test [1]: ATG_TGFb_CIS: Attagene CIS-FACTORIAL HepG2 Assay for human Transforming Growth Factor (TGF) (AID 2282967; active = hit-call score of the fitted dose curve at least 0.9, where 1 is the maximum; inactive = score below 0.9). Particulars: HepG2 Attagene CIS TGFb reporter, mRNA transcription; actives raise or lower the signal. In a few lines: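 HepG2 cells transiently transfected with cis-promoter-driven multiplexed reporter units; 24 h compound exposure. Reporter mRNA measured by RT-PCR, 6-FAM labeling, HpaI digestion and capillary electrophoresis; bidirectional fit versus DMSO baseline.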

Test [2] in a line: ATG_VDRE_CIS: Attagene CIS-FACTORIAL HepG2 Assay for human Vitamin D Receptor Element (VDRE) (AID 2282968; active = hit-call score of the fitted dose curve at least 0.9, where 1 is the maximum; inactive = score below 0.9). The following applies: HepG2 VDRE cis-reporter transcription, actives raise or lower the signal. In a few lines: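 In transiently transfected HepG2 liver cells, gain or loss of reporter mRNA after 24 h exposure is scored relative to DMSO, using fluorescence detection by capillary electrophoresis of RT-PCR products.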

The target of test [3] is Nuclear receptor subfamily 1 group I member 3 (Homo sapiens) (UniProt Q14994). The experiment in a line: ATG_CAR_TRANS: Attagene TRANS-FACTORIAL HepG2 Assay for human Constitutive Androstane Receptor (CAR) (AID 2282969).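 Note: activators raise reporter mRNA above DMSO so AC50 marks induction.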 The following applies: HepG2 Attagene TRANS-FACTORIAL CAR reporter. The essentials:
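Readout is reporter mRNA induction, quantified by fluorescent primer extension and capillary electrophoresis after RT-PCR. Cells were HepG2 transiently carrying chimeric NR-Gal4 constructs with GAL4-UAS reporters, treated for 24 h; activity scored upward from DMSO.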

Test [4] has as its target X-box-binding protein 1 (Homo sapiens) (UniProt P17861). The test can be described thus: ATG_Xbp1_CIS: Attagene CIS-FACTORIAL HepG2 Assay for human X-box Binding Protein 1 (XBP1) (AID 2282972; active = hit-call score of the fitted dose curve at least 0.9, where 1 is the maximum; inactive = score below 0.9). Particulars: HepG2 XBP1 cis-element reporter, Attagene multiplex; actives raise or lower the signal. In a few lines: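 HepG2 cells transiently transfected with multiple cis-element reporter units report endogenous TF activity; 24 h exposure, then reporter mRNA measured by RT-PCR, 6-FAM labelling, HpaI digestion and capillary electrophoresis. Bidirectional fitting versus DMSO.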

The target of test [5] is Androgen receptor (Homo sapiens) (UniProt P10275). The test can be described thus: ATG_AR_TRANS: Attagene TRANS-FACTORIAL HepG2 Assay for human Androgen Receptor (AR) (AID 2282973). The following applies: HepG2 Attagene TRANS-FACTORIAL AR reporter transcription. In a few lines:
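Readout is reporter transcript abundance, quantified by fluorescent RT-PCR products separated on capillary electrophoresis. Human HepG2 liver cells carried transiently transfected NR-Gal4 chimera plus GAL4-UAS reporter constructs and were dosed for 24 h; activity scored upward versus DMSO.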

Test [6] addresses Estrogen-related receptor gamma (Homo sapiens) (UniProt P62508). The test can be described thus: ATG_ERRg_TRANS: Attagene TRANS-FACTORIAL HepG2 Assay for human Estrogen-Related Receptor gamma (ERRg) (AID 2282977).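 Note: hits increase reporter signal over DMSO so potencies reflect activators.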 Particulars: HepG2 Attagene TRANS reporter, ERRg transactivation. The essentials: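 HepG2 cells transiently transfected with multiplexed GAL4-UAS reporter units and chimeric NR-Gal4 constructs were exposed to test chemicals for 24 h. Reporter mRNA was measured by RT-PCR, 6-FAM primer extension, HpaI digestion and capillary electrophoresis; gain-of-signal versus DMSO.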

In test [7] the target is Oxysterols receptor LXR-alpha (Homo sapiens) (UniProt Q13133). The experiment in a line: ATG_LXRa_TRANS: Attagene TRANS-FACTORIAL HepG2 Assay for human Liver X Receptor alpha (LXRa) (AID 2282980). The following applies: HepG2 Attagene TRANS reporter, LXRa transactivation. In a few lines:
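Read-out: reporter transcript levels by RT-PCR plus capillary electrophoresis, fluorescence intensity. Transiently transfected HepG2, exogenous NR-GAL4 chimera, GAL4-UAS reporters; 24 h compound exposure. Activity = increase over DMSO negative control.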

Test [8] addresses Hepatocyte nuclear factor 4-alpha (Homo sapiens) (UniProt P41235). The test can be described thus: ATG_HNF4a_TRANS: Attagene TRANS-FACTORIAL HepG2 Assay for human Hepatocyte Nuclear Factor 4 alpha (HNF4a) (AID 2282982). Particulars: HepG2 HNF4a transactivation reporter, mRNA readout. The essentials: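 Transfected HepG2 reporter cells are dosed for 24 h; reporter RNA is reverse-transcribed, amplified, fluorescently labelled and HpaI-digested before CE sizing. Positive-direction fit against DMSO.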

Test [9] can be described thus: ATG_M_06_TRANS: Attagene TRANS-FACTORIAL HepG2 Assay for M06 Transcription Factor (Internal Marker) (AID 2282983). The following applies: HepG2 Attagene TRANS M06 internal marker reporter. The essentials:
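After a 24 h chemical treatment of transfected HepG2, RNA underwent DNase I treatment, reverse transcription and reporter-specific PCR; labelled, HpaI-digested products were sized by capillary electrophoresis. Signal increase relative to DMSO defined activity.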

For test [10], the target named is Nuclear receptor subfamily 4 group A member 2 (Homo sapiens) (UniProt P43354). The test can be described thus: ATG_NURR1_TRANS: Attagene TRANS-FACTORIAL HepG2 Assay for human Nuclear Receptor Related Protein 1 (NURR1) (AID 2282985). The following applies: HepG2 Attagene TRANS reporter, mRNA readout. In a few lines:
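Cells: HepG2, transiently transfected. Exposure: 24 h. Detection: fluorescence of labelled RT-PCR products separated by capillary electrophoresis; upward fit versus DMSO.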

Test [11] addresses Transcriptional activator Myb (Homo sapiens) (UniProt P10242). The experiment in a line: ATG_Myb_CIS: Attagene CIS-FACTORIAL HepG2 Assay for human Myeloblastosis (Myb) Proto-Oncogene Transcription Factor (AID 2282986; active = hit-call score of the fitted dose curve at least 0.9, where 1 is the maximum; inactive = score below 0.9). The following applies: HepG2 Attagene CIS-FACTORIAL Myb reporter transcription; actives raise or lower the signal. In a few lines:
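HepG2, transient MRTU transfection (cis-element promoters, endogenous TF activity), 24 h compound exposure. Readout: reporter mRNA via RT-PCR, 6-FAM labeling, HpaI digest, capillary electrophoresis. Gain/loss fit vs DMSO.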

The target in test [12] is Nuclear respiratory factor 1 (Homo sapiens) (UniProt Q16656). The test can be described thus: ATG_NRF1_CIS: Attagene CIS-FACTORIAL HepG2 Assay for human Nuclear Respiratory Factor 1 (NRF1) Orphan Gene (AID 2282987; active = hit-call score of the fitted dose curve at least 0.9, where 1 is the maximum; inactive = score below 0.9). The following applies: HepG2 NRF1 cis-element reporter, Attagene multiplex; actives raise or lower the signal. In a few lines:
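Endogenous NRF1-driven reporter transcription measured in transiently transfected human HepG2 liver cells. Readout: reporter mRNA by RT-PCR and capillary electrophoresis with fluorescence detection, 24 h post-dosing. Gain or loss of signal fitted relative to DMSO baseline.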

Test [13] can be described thus: ATG_M_19_TRANS: Attagene TRANS-FACTORIAL HepG2 Assay for M19 Transcription Factor (Internal Marker) (AID 2282974). Particulars: HepG2 Attagene TRANS-FACTORIAL M19 internal marker reporter. In a few lines:
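24 h chemical exposure of transiently transfected HepG2 (MRTU library). RNA → oligo(dT) RT → PCR → 6-FAM labelling → HpaI cut → CE fluorescence. Positive-direction fit vs DMSO baseline; background internal-marker readout.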

The nature of test [14]: ATG_GAL4_TRANS: Attagene TRANS-FACTORIAL HepG2 Assay for GAL4 (Internal Marker) (AID 2282976). The following applies: HepG2 Attagene TRANS GAL4 internal marker reporter. The essentials: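 RT-PCR/capillary electrophoresis readout of reporter mRNA. HepG2, transient MRTU transfection (GAL4-UAS reporters), 24 h compound exposure. Background-control endpoint, positive direction vs DMSO baseline.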

Test [15] has as its target Bile acid receptor (Homo sapiens) (UniProt Q96RI1). The experiment in a line: ATG_FXR_TRANS: Attagene TRANS-FACTORIAL HepG2 Assay for Farnesoid X Receptor (FXR) (AID 2282979).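 Note: hits raise reporter mRNA above DMSO so AC50 marks FXR activation.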 The following applies: HepG2 Attagene TRANS FXR-GAL4 reporter transcription. In a few lines: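 Read-out: fluorescent reporter transcripts quantified by capillary electrophoresis after RT-PCR of total RNA. Source cells were HepG2 transiently carrying chimeric NR-GAL4 plus GAL4-UAS reporter units, dosed 24 h. Activity fitted upward relative to DMSO baseline.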

Test [16] can be described thus: ATG_M_32_TRANS: Attagene TRANS-FACTORIAL HepG2 Assay for M32 Transcription Factor (Internal Marker) (AID 2282984).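 Note: transcript level of a background control reporter unit measured by RT-PCR and capillary electrophoresis.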 The following applies: HepG2 Attagene TRANS M32 internal marker reporter. In a few lines:
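Using transiently transfected HepG2 cells exposed to test chemicals for 24 h, reporter transcripts are converted to labelled cDNA fragments and quantified by capillary electrophoresis. DMSO defines the activity baseline.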

For test [17], the target named is Estrogen receptor (Homo sapiens) (UniProt P03372). The experiment in a line: ATG_ERa_TRANS: Attagene TRANS-FACTORIAL HepG2 Assay for human Estrogen Receptor alpha (ERa) (AID 2282970). The following applies: HepG2 Attagene TRANS ERa GAL4 reporter, mRNA. In a few lines: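 After 24 h of compound treatment, RNA from HepG2 cells bearing transfected GAL4-UAS reporter constructs is converted to cDNA, amplified and fluorescently labelled. Capillary electrophoresis resolves the ERa-linked reporter; DMSO serves as negative control.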

In test [18] the target is Oxysterols receptor LXR-beta (Homo sapiens) (UniProt P55055). The experiment in a line: ATG_LXRb_TRANS: Attagene TRANS-FACTORIAL HepG2 Assay for human Liver X Receptor beta (LXRb) (AID 2282981). Particulars: HepG2 Attagene TRANS GAL4-LXRb reporter, mRNA. In a few lines: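 Cells: HepG2, transiently transfected with GAL4-UAS reporter units plus LXRb-Gal4 fusion. Treatment: 24 h. Detection: reporter mRNA by RT-PCR, 6-FAM labelling, HpaI digestion, capillary electrophoresis.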
Oxysterols receptor LXR-beta (Homo sapiens), sequence (P55055 whole entry, looked up, the tested form may be a part): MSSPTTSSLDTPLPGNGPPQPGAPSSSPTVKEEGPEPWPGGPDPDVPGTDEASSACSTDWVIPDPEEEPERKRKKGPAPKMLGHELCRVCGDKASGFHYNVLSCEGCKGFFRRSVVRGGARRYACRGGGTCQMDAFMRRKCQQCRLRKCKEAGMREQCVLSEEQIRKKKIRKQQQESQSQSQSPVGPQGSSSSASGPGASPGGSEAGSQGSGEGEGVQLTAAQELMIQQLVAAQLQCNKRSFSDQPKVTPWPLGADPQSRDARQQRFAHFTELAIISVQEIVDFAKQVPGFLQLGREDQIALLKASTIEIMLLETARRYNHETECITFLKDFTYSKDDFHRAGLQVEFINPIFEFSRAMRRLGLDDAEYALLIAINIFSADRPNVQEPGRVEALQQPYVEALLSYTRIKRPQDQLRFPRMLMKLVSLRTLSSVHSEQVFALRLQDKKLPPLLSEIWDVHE

X-box-binding protein 1 (Homo sapiens), sequence (P17861 whole entry, looked up): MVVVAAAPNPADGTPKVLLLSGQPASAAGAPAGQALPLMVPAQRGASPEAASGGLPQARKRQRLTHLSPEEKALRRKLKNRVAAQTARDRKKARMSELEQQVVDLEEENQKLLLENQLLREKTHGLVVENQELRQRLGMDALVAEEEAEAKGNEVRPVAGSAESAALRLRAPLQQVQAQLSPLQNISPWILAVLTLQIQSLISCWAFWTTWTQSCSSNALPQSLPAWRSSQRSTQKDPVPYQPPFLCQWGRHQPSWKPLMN
Nuclear respiratory factor 1 (Homo sapiens), sequence (Q16656 whole entry, looked up): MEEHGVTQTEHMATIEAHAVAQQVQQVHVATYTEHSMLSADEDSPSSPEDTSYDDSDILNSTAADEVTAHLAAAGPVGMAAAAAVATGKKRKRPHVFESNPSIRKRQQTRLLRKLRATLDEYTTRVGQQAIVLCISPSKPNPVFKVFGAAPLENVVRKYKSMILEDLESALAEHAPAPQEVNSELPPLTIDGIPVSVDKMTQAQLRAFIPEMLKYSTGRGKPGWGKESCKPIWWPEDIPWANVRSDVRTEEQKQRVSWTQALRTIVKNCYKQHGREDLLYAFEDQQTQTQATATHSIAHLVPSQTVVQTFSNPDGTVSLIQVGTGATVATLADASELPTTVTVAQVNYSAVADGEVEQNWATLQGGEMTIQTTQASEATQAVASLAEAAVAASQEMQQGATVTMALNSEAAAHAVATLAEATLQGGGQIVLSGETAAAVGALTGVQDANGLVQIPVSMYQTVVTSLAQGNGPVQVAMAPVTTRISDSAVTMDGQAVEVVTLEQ
Nuclear receptor subfamily 4 group A member 2 (Homo sapiens), sequence (P43354 whole entry, looked up): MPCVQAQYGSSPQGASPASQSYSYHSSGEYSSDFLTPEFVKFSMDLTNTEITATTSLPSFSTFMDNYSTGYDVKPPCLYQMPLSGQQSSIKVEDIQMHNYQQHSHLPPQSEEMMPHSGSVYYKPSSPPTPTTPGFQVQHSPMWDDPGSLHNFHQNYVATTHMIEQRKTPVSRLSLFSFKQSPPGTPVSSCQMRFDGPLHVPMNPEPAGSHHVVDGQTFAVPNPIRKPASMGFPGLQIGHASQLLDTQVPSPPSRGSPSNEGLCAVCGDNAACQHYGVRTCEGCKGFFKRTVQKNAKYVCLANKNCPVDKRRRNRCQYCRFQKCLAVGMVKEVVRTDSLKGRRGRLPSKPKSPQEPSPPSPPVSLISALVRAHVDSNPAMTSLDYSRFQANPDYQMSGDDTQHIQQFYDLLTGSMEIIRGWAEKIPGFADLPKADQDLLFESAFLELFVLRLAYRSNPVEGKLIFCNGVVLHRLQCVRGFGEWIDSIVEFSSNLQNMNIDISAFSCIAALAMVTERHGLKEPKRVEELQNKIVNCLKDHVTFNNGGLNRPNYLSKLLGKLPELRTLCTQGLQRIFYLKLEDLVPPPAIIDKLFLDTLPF
Transcriptional activator Myb (Homo sapiens), sequence (P10242 whole entry, looked up): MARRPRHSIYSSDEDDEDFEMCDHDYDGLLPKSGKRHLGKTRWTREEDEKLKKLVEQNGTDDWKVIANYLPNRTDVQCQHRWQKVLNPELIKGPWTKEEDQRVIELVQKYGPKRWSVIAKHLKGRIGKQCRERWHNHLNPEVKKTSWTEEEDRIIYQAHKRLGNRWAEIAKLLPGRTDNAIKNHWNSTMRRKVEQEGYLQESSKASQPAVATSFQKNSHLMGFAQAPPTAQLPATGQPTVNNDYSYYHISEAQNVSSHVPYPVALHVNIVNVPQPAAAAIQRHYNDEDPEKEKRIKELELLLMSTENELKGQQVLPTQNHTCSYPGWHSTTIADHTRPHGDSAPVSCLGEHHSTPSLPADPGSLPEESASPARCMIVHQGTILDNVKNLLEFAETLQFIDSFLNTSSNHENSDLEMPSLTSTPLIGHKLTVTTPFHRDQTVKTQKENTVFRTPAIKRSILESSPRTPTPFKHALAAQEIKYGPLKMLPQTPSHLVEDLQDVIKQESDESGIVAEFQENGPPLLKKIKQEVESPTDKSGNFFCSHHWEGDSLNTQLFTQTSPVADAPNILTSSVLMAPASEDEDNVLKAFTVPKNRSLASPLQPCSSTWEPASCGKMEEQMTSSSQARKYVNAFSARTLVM
Bile acid receptor (Homo sapiens), sequence (Q96RI1 whole entry, looked up, the tested form may be a part): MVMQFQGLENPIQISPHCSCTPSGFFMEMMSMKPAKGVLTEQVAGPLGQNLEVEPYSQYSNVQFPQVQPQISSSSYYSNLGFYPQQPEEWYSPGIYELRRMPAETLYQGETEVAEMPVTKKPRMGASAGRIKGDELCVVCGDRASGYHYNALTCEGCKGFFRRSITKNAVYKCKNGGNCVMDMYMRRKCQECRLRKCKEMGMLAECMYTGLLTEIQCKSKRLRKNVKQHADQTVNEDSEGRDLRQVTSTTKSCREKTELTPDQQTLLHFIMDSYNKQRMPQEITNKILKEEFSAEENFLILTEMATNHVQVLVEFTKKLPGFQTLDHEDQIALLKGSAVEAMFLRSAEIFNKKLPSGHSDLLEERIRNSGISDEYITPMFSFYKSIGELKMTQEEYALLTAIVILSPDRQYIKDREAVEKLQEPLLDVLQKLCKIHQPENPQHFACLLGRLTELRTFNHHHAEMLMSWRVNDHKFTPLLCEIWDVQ
Nuclear receptor subfamily 1 group I member 3 (Homo sapiens), sequence (Q14994 whole entry, looked up, the tested form may be a part): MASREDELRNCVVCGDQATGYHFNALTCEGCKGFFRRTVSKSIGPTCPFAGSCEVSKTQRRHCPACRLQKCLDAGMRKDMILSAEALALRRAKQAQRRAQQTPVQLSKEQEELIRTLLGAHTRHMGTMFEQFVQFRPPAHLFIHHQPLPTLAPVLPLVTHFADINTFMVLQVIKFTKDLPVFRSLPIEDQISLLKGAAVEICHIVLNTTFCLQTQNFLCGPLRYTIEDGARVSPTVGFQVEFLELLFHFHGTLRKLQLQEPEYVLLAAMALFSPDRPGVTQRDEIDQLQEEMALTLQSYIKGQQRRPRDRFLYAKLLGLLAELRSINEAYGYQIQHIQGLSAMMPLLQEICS
Estrogen-related receptor gamma (Homo sapiens), sequence (P62508 whole entry, looked up, the tested form may be a part): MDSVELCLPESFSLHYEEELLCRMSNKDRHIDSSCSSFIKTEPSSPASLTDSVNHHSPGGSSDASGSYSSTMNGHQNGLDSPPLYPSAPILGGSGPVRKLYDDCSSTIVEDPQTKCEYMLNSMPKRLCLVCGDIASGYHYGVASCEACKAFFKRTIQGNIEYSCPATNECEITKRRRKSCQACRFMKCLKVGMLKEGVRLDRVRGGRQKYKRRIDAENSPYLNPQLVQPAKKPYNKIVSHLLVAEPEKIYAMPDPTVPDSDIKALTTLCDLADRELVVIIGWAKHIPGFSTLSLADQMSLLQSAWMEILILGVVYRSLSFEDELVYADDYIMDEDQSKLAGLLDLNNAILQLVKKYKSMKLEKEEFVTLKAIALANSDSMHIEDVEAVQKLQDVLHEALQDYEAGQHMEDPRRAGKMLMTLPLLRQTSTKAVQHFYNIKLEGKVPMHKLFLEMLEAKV
Oxysterols receptor LXR-alpha (Homo sapiens), sequence (Q13133 whole entry, looked up, the tested form may be a part): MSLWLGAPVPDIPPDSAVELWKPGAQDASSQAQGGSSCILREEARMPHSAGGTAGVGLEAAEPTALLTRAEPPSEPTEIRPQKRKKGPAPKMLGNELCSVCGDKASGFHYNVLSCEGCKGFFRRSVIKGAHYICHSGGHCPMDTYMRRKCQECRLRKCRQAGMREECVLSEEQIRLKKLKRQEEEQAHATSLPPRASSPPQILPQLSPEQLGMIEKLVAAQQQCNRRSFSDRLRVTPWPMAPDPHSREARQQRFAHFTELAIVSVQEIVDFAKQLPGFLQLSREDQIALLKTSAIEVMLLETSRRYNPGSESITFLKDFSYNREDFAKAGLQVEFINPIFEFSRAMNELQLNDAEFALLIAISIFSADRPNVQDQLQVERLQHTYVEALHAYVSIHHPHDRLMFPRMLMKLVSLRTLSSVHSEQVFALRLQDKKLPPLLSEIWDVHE
Hepatocyte nuclear factor 4-alpha (Homo sapiens), sequence (P41235 whole entry, looked up): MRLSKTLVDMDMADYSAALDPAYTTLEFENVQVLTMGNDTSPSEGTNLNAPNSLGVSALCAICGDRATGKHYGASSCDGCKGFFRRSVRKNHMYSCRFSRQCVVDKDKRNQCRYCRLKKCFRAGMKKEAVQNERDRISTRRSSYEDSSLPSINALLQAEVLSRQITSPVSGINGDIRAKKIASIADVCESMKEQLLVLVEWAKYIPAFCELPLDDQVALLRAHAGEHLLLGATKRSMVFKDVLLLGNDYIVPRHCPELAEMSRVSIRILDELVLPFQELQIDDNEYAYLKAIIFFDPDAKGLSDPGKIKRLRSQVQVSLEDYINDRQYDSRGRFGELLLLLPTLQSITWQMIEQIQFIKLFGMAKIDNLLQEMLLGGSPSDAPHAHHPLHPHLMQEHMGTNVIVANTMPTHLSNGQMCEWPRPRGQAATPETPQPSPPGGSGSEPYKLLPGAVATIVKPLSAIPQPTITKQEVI

`C[CH2][Hg][S]c1ccccc1C(=O)O`: the molecule was classed as inactive in test [1], in [3], in [5], in test [6], in test [7] and in test [8]. The result in [9], in test [10] and in [12] was inactive. Further, the values for the AC50 in test [2], in test [4] and in test [11] were 3 µM (active), 2.7 µM (active) and 3.89 µM (active), respectively.
Take `CCOC(=O)C(SP(=S)(OC)OC)c1ccccc1` (centres undefined): the result in [1], in test [2], in [3], in test [4], in test [13] and in [14] was inactive. The molecule was classed as inactive in test [6], in test [7], in test [16], in test [10], in [11] and in test [12]. For the same molecule, in [15], the half-maximal activity concentration (AC50) – broadly, the concentration giving half of the maximal activity seen – was 30.7 µM (active).
As to `Cc1cccc(N=Nc2ccc(N(C)C)cc2)c1`, the molecule was called inactive in [1], in test [3], in test [17], in test [4], in [6] and in test [8]. For the same molecule, the molecule was classed as inactive in [9], in test [11] and in test [12]. In addition, in [2], the half-maximal activity concentration (AC50) was 19.8 µM (active).
In the case of `BrCc1ccc(Br)cc1`, the result in test [1], in test [2], in test [3], in test [4], in test [14] and in test [15] was inactive. Moreover, the result in [9], in test [11] and in [12] was inactive.
As for `Clc1cnc(Oc2ccc(Oc3ncc(Cl)cc3Cl)cc2)c(Cl)c1`, the result in test [1], in test [3], in test [4], in test [13], in test [18] and in [10] was inactive. Further, the molecule was classed as inactive in test [11] and in test [12]. In addition, the AC50 in test [2] was 20 µM (active).
Consider `C[C@@H]1O[C@@H](O[C@H]2C[C@@H](O)[C@]3(CO)[C@H]4[C@H](O)C[C@]5(C)[C@@H](C6=CC(=O)OC6)CC[C@]5(O)[C@@H]4CC[C@]3(O)C2)[C@H](O)[C@H](O)[C@H]1O`, for which the outcome in [1], in [2], in test [3], in [13], in test [15] and in test [18] was inactive. The result in [9], in [10] and in test [12] was inactive. The values for the half-maximal activity concentration (AC50) in [4] and in test [11] were 0.628 µM (active) and 0.328 µM (active), respectively.
